Source: PubChem BioAssay AID602295 (Broad Institute, 2012)
Calls of active or inactive are those of the source.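 How the source made its calls: active means every separate test run called active, meaning the signal drops and a potency is fitted within twice the top valid dose; inconclusive means runs disagree, poor fit, or flat partial inhibition; inactive means all runs inactive, flat, opposite direction or too weak.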

Target: Mitogen-activated protein kinase 3 (Homo sapiens) (UniProt P27361)
Test: inhibition of MAPK3 kinase activity – biochemical, ADP-Glo luminescence, cherry pick, set 2, selectivity assay for Dyrk1A inhibitor NFAT project, dose response (AID 602295)
Settings: ERK1 kinase, 120 min; series mostly up to 10 µM; activity change, negative = inhibition: at the top concentration

Chain of Mitogen-activated protein kinase 3 (Homo sapiens) (P27361 whole entry, looked up): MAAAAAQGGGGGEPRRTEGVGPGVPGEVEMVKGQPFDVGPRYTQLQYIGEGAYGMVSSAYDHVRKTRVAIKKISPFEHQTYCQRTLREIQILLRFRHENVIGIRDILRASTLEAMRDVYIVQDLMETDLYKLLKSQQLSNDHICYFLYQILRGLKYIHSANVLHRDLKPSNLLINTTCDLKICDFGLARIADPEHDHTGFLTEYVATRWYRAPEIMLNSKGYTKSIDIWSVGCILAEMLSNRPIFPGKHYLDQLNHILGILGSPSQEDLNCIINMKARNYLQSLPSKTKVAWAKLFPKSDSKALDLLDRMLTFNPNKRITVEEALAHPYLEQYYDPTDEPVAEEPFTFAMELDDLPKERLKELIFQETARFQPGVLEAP

Activity change, negative = inhibition, inactive:
Cc1nc(NC(=O)c2ccccc2)sc1-c1csc(NCc2ccco2)n1 -17.2%, c1cncc(CNc2nccc(-c3ccc4c(c3)OCO4)n2)c1 17.8%, O=C(COc1ccccc1)Nc1cccc(-c2cn3cccnc3n2)c1 -13.8%, Cc1nc(NC(=O)c2ccccc2)sc1-c1csc(N)n1 -10%, c1cncc(CNc2nccc(-c3ccc4cn[nH]c4c3)n2)c1 1.75%, O=[N+]([O-])c1cc(Nc2nccc(-c3ccc4c(c3)OCO4)n2)cc(C(F)(F)F)c1 19%, CCOC(=O)c1ccc(-c2ccc3ncnc(N(C)Cc4sccc4C)c3c2)o1 13.8%, O=C(NCc1ccco1)c1sc2ccccc2c1Cl 10.5%, Cc1ccnc(NC(=O)c2cccc(S(=O)(=O)N3CCN(c4ccccc4)CC3)c2)c1 5.59%, c1cncc(CNc2ccnc(-c3ccc4[nH]ncc4c3)n2)c1 8.55%, Cc1ccsc1CN(C)c1ncnc2ccc(-c3ccoc3)cc12 9.45%, c1cncc(-c2nc(NCc3ccco3)c3ccccc3n2)c1 -18.8%, N#Cc1c(C(F)(F)F)cc(-c2cccc(Cl)c2)[nH]c1=O -9.95%, c1csc(CNc2ncnc3ccc(-c4ccoc4)cc23)c1 37.5%, Cc1noc(NS(=O)(=O)c2ccc(NC(=O)c3oc4ccc(Cl)cc4c3C)cc2)c1C -10.1%, CN(Cc1nccs1)c1ncnc2ccc(-c3ccc4c(c3)OCO4)cc12 13.9%, COc1cccc(-c2sc3ccccc3c2-c2ccc(OCCN3CCCC3)cc2)c1 21.3%, COc1cccc(Nc2nc(NCCO)c3ccccc3n2)c1 14.1%, NC(=O)c1c(NC(=O)c2ccc(N3C(=O)CCC3=O)cc2)sc2c1CCCC2 -13%
